From PubChem BioAssay come the findings set out here.

Activity calls are given as the source filed them.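 The calls were made as follows, unless noted: active = fluorescence slope after compound addition differing from the mean of all screened samples at 99.7% confidence, in either direction; inactive = the rest.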

Experiment [1] in a line: inhibitors of TNFa-induced NFkB p65 translocation, primary screen, imaging, HUVEC, MLSMR starter and 10KST1 sets (AID 438;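 active = inhibition above 20% together with a positive visual image hit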;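 also: compound added about 3h40 before a 20 min TNFalpha stimulation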;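 as to inhibition: signal is the nuclear over cytoplasmic p65 intensity ratio per well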). The note with it: HUVEC TNFa-induced p65 nuclear translocation; cell count: measured here: nuclei count (cytotoxicity indicator), at 2.08 µM; inhibition: at 2 µM, stronger effect = higher value, 0% TNFa-plus-vehicle, 100% no-TNFa wells.
The nature of experiment [2]: reduction of polyQ htt aggregates in cells – imaging, exon1htt(103Q)mCFP cells, high-content imaging, primary screen (AID 483;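 active = visual image review flags a hit and inhibition of aggregation exceeds 20%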;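 also: compound exposure lasted 3 days before fixation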;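 as to nuclei count: percent of the per-plate median nuclei count of sample wells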). The note with it: exon1htt(103Q)mCFP cell line, aggregate imaging, at 2 µM; inhibition of aggregation: stronger effect = higher value; nuclei count: measured here: cell count, toxicity.
Experiment [3] is described as follows: endothelial E-selectin expression blockers – imaging, HUVEC, immunofluorescence, MLSMR starter and 10KST1 sets, primary screen (AID 487;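 active = visually confirmed hit in the image check and inhibition above 20%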;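 as to inhibition: signal is fraction of cell area covered by stained E-selectin grains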;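 as to nuclei count: 100% = median nuclei count of all wells on the same plate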). The note with it: HUVEC TNFalpha-induced E-selectin immunofluorescence imaging, at 2 µM; inhibition: stronger effect = higher value; nuclei count: measured here: cell number, toxicity.
The target in experiment [4] is Voltage-gated potassium channel subunit beta-2 (Rattus norvegicus) (UniProt P62483). In words: inhibitors of rat Kvbeta2 reductase activity – biochemical, NADPH fluorescence, primary screen (AID 622;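 active = fluorescence slope higher than the sample average by over 3 SD, cut at about -0.22 in these data, passing the limit was not always enough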;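 also: slope of raw intensity against log time taken from 70 to 1610 s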). The settings on record: recombinant KvBeta, 4-cyanobenzaldehyde reduction, at 10 µM, stronger effect = higher value.
For experiment [5] the target is unchanged. Briefly: enhancers of rat Kvbeta2 NADPH turnover – biochemical, NADPH fluorescence, primary screen (AID 623;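 active = NADPH fluorescence slope more negative than the mean of all samples by about 3 SD, 99.7% confidence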;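 also: fluorescence intensity change per second fitted from 20 to 320 s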). The note with it: Recombinant KvBeta, NADPH fluorescence decrease slope, 10 min; at 10 µM; stronger effect = lower value.
The target in experiment [6] is Alpha-2C adrenergic receptor (Homo sapiens) (UniProt P18825). In words: compounds altering alpha2C-coupled GIRK flux – cell-based, HEK293 alpha2C/GIRK1/2, thallium flux, primary screen (AID 624).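 Also: slope of fluorescence ratio to pre-addition baseline per second over 15 to 24 s.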 The settings on record: thallium flux BTC fluorescence, at 10 µM, actives lie on both sides.
Experiment [7] can be described thus: blockers of RIG-like receptor reporter activation – cell-based, Sendai virus stimulus, luciferase, 10K MLSCN set, TLR/RLR signaling modifier project, primary screen (AID 602276;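 active = inhibition at or above 50% at 10 µM; inactive = inhibition below 50%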;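 also: firefly luciferase from ISG56 promoter only with Renilla not read in this screen; 0% = Sendai virus plus DMSO and 100% = medium plus DMSO without virus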). The settings on record: HEK293 RL24 IRF3 luciferase reporter, at 10 µM, stronger effect = higher value. A general note: In a reporter assay the amount or activity of a reporter protein is the signal.

The nature of experiment [8]: TLR3 IRF3 reporter activation blockers – cell-based, poly I:C stimulus, luciferase, 10K MLSCN set, primary screen (AID 602277;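 active = inhibition of the reporter signal at or above 50%; inactive = inhibition below 50%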). The note with it: HEK293-TLR3 RL24 IRF3 luciferase reporter, at 10 µM, stronger effect = higher value.

Chain of Voltage-gated potassium channel subunit beta-2 (Rattus norvegicus) (P62483 whole entry, looked up): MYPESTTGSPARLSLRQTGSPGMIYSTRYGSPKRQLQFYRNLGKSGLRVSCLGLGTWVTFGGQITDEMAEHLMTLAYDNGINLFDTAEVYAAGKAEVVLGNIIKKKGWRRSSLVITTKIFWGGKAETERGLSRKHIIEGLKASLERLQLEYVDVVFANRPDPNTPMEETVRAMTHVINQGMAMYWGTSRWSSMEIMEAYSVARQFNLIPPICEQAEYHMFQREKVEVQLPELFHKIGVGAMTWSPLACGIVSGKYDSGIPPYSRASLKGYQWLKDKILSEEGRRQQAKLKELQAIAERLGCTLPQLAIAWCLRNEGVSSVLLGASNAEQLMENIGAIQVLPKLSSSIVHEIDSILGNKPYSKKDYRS
Chain of Alpha-2C adrenergic receptor (Homo sapiens) (P18825 whole entry, looked up): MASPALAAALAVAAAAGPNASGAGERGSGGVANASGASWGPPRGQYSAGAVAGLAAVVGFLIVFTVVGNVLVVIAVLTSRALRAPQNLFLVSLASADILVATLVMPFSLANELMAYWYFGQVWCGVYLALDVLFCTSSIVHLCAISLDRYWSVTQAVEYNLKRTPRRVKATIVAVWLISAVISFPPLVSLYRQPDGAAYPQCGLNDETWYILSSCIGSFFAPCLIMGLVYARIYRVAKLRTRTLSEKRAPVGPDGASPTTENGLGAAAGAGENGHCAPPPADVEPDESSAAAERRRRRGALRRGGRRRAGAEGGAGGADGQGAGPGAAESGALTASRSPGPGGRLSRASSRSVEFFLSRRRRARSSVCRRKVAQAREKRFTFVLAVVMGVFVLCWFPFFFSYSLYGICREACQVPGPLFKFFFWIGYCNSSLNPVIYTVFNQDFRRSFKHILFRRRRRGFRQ

The inhibition is the relative decrease from the control value, in per cent. Consider `COc1cccc(-c2nnc(NC(C)=O)o2)c1`, for which the cell count in experiment [1] amounted to 694. Also, the inhibition in experiment [1] was 0.3% (inactive); in experiment [3], -24.3% (inactive); in experiment [7], -11% (inactive); in experiment [8], 6.47% (inactive). In addition, the inhibition of aggregation in experiment [2] is -16.5% (inactive). Also, the nuclei count in experiment [2] turned out to be 99.5%; in experiment [3] it was 118%. In addition, the fluorescence slope in experiment [4] is -0.407 (inactive). In experiment [5], the NADPH fluorescence slope is -6.1e-05 (inactive). Besides, the slope in experiment [6] is 0.00477 (inactive).
Turning to `CCN(CC)S(=O)(=O)c1ccc(S(=O)(=O)N(Cc2ccccn2)Cc2ccco2)cc1`, the cell count in experiment [1] worked out at 322. Moreover, the inhibition in experiment [1] is -0.8% (inactive); in experiment [3], -68.2% (inactive); in experiment [7] it was 6.58% (inactive); in experiment [8], 18.5% (inactive). Moreover, the inhibition of aggregation in experiment [2] was -9.2% (inactive). The results for the nuclei count in experiment [2] and in experiment [3] were 112% and 123%, respectively. The fluorescence slope in experiment [4] was -0.608 (inactive). Further, the NADPH fluorescence slope in experiment [5] is 6.2e-06 (inactive). The slope in experiment [6] is 0.00512 (inactive).
For `CC12CCC(C(=O)N3CCCCC3)(CC1=O)C2(C)C` (centres undefined), the cell count in experiment [1] came out at 483. Moreover, the inhibition was 2% (inactive) in experiment [1], -305% (inactive) in experiment [3], 10.9% (inactive) in experiment [7] and 28.7% (inactive) in experiment [8]. For the same compound, the inhibition of aggregation in experiment [2] was -4.8% (inactive). For the same compound, the nuclei count in experiment [2] turned out to be 99.5%; in experiment [3], 126%. Moreover, the fluorescence slope in experiment [4] is -0.299 (inactive). In addition, the NADPH fluorescence slope in experiment [5] was 8.8e-06 (inactive). Moreover, the slope in experiment [6] is 0.00667 (inactive).
For `O=C(O)CCC(=O)c1c[nH]c2ccccc12`, in experiment [1], the cell count was found to be 458. Moreover, the inhibition is 0.5% (inactive) in experiment [1], -43.2% (inactive) in experiment [3], -16.3% (inactive) in experiment [7] and 8.52% (inactive) in experiment [8]. For the same compound, the inhibition of aggregation in experiment [2] is 20% (inactive). Moreover, the nuclei count came out at 103% in experiment [2] and 105% in experiment [3]. Moreover, the fluorescence slope in experiment [4] is -0.457 (inactive). In addition, in experiment [5], the NADPH fluorescence slope is 9.9e-05 (inactive). For the same compound, the slope in experiment [6] was 0.00973 (inactive).
`COc1ccccc1OCC(=O)N1CCNC1=O`: in experiment [1], the cell count turned out to be 652. Further, the inhibition in experiment [1] is 2.2% (inactive); in experiment [3] it was -78.6% (inactive); in experiment [7], 0.107% (inactive); in experiment [8], 20.1% (inactive). The inhibition of aggregation in experiment [2] is -1.9% (inactive). Moreover, the nuclei count is 101% in experiment [2] and 104% in experiment [3]. Further, the fluorescence slope in experiment [4] was -0.548 (inactive). Also, the NADPH fluorescence slope in experiment [5] is -4.2e-06 (inactive). Further, the slope in experiment [6] was 0.00602 (inactive).
On to `CCc1c(C)c2c(C)nn(-c3ccccc3)c2[nH]c1=O`, for which, in experiment [1], the cell count is 292. For the same compound, the inhibition is -0.8% (inactive) in experiment [1], -49.1% (inactive) in experiment [3], 6.95% (inactive) in experiment [7] and -0.265% (inactive) in experiment [8]. Further, the inhibition of aggregation in experiment [2] is 21.9% (inactive). For the same compound, the nuclei count came out at 94.5% in experiment [2] and 123% in experiment [3]. Besides, the fluorescence slope in experiment [4] was -0.409 (inactive). The NADPH fluorescence slope in experiment [5] was -0.000123 (inactive). Also, the slope in experiment [6] is 0.00678 (inactive).
On to `CCc1nnc(NC(=O)CSc2nnc(CSc3nc(C)cc(C)n3)n2CC)s1`, for which the cell count in experiment [1] was determined as 424. Moreover, the inhibition is -5% (inactive) in experiment [1], -40.7% (inactive) in experiment [3], -5.81% (inactive) in experiment [7] and -12.1% (inactive) in experiment [8]. In experiment [2], the inhibition of aggregation was -13.6% (inactive). The nuclei count in experiment [2] amounted to 128%; in experiment [3] it was 129%. The fluorescence slope in experiment [4] was -0.37 (inactive). The NADPH fluorescence slope in experiment [5] is 8.3e-06 (inactive). Besides, the slope in experiment [6] is 0.00824 (inactive).
On to `COc1ccccc1NC(=O)c1cc2n(n1)C(C(F)(F)F)CC(c1ccc3c(c1)OCO3)N2` (centres undefined), for which the cell count in experiment [1] was 479. For the same compound, the inhibition in experiment [1] was 2.4% (inactive); in experiment [3] it was -14.9% (inactive); in experiment [7], -5.6% (inactive); in experiment [8], -16.2% (inactive). The inhibition of aggregation in experiment [2] is 5.1% (inactive). Moreover, the nuclei count is 109% in experiment [2] and 110% in experiment [3]. In experiment [4], the fluorescence slope is -0.629 (inactive). For the same compound, in experiment [5], the NADPH fluorescence slope is 6.1e-06 (inactive). The slope in experiment [6] was 0.00604 (inactive).
As to `CCOc1ccc(N(CC)C(=O)COc2cc(=O)n(C)c3ccccc23)cc1`, the cell count in experiment [1] turned out to be 622. Further, the inhibition in experiment [1] is 16.5% (inactive); in experiment [3], -47.3% (inactive); in experiment [7], 12.4% (inactive); in experiment [8] it was 29.8% (inactive). The inhibition of aggregation in experiment [2] was -19.7% (inactive). In addition, the nuclei count in experiment [2] was 101%; in experiment [3], 118%. For the same compound, the fluorescence slope in experiment [4] was -0.516 (inactive). In addition, the NADPH fluorescence slope in experiment [5] is 7.5e-06 (inactive). Besides, the slope in experiment [6] is 0.0065 (inactive).
